For some of these results: Entries with a potency or affinity are not part of this list.

Design in all cases: scale not given: direction of the effect not stated beside the values
For assay [1], the target named is Protein translocase subunit SecA (Escherichia coli (strain K12)) (UniProt P10408). Kind of assay: Assay to Identify E. coli SecA ATPase Inhibitors. Particulars: 30 µM. In kind it is functional.
Assay [2] deals with T1, Ubiquitin-activating enzyme e1, putative (Leishmania donovani (strain BPK282A1)) (UniProt E9BSI1).
T1 sequence (whole entry): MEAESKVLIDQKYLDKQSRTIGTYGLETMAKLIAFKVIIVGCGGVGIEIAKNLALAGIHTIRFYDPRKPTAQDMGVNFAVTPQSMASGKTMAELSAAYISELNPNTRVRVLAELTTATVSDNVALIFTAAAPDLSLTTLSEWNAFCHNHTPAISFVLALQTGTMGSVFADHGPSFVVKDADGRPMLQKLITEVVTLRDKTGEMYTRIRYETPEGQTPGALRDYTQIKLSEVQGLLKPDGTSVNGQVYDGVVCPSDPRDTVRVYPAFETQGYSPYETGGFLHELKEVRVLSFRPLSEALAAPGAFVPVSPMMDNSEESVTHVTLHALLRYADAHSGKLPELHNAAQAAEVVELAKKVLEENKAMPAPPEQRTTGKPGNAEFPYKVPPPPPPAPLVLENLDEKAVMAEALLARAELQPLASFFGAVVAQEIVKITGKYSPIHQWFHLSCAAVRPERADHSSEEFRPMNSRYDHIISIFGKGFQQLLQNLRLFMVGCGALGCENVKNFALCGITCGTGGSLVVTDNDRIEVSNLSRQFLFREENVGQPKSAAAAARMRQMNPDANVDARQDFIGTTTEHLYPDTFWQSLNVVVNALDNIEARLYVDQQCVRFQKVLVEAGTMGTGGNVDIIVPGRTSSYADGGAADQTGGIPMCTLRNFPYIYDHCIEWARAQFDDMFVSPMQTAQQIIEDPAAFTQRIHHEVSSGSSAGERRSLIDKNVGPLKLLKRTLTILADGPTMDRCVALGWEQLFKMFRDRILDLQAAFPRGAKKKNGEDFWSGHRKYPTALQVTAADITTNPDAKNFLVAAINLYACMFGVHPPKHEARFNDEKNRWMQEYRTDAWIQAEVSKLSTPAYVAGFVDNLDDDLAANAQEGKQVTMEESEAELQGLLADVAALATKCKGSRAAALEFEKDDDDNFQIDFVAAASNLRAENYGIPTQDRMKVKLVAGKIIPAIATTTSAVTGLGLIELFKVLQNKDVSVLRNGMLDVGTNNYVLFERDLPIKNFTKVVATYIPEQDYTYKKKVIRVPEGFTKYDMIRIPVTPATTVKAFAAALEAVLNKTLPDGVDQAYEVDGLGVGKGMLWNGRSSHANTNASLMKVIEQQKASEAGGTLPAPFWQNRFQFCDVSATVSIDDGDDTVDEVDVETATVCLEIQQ
Kind of assay: Leishmania donovani Ubiquitin Activating Enzyme (LdE1). The format is functional. The following applies: 30 µM.

Assay [3] has as its target Sialic acid-binding Ig-like lectin 9 (Homo sapiens) (UniProt Q9Y336). Kind of assay: Hs-Siglec9 ALPHAscreen SOP 20170721. The following applies: 10 µM. Background: Bead proximity is the source of the signal in Alpha formats.
The test system of another assay is Trypanosoma cruzi. Kind of assay: Trypanosoma cruzi phosphomannomutase and mannose-1-phosphate guanylyltransferase assay. In kind it is functional. The following applies: 10 µM.
The target in assay [4] is T2, Arginase-2, mitochondrial (Homo sapiens) (UniProt P78540).
T2 sequence (whole entry): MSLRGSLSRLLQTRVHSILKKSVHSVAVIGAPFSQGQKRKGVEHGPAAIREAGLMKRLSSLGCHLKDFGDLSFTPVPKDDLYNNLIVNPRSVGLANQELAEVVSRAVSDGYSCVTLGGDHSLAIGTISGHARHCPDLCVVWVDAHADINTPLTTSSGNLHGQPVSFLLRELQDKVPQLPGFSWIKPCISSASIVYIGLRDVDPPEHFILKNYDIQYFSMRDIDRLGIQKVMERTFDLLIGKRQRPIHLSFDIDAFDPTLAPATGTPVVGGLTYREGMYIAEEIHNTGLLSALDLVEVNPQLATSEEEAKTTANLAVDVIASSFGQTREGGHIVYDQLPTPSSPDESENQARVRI
Kind of assay: in vitro enzyme assay to detect the production of urea directly proportional to the activity of Arginase II. Also: in the data most compounds retested in dose-response had high values. The format is functional. Particulars: 33.3 µM.

Assay [5] has as its target T3, Proteasome subunit beta (Trypanosoma cruzi) (UniProt O96673).
T3 sequence (whole entry): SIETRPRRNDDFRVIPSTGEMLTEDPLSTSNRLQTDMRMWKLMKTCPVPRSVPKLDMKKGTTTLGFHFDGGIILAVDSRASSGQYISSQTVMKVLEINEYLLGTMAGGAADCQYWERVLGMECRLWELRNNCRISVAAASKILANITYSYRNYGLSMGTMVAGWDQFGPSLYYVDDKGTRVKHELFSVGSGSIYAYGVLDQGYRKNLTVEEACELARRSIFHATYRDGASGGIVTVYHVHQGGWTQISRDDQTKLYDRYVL
Kind of assay: Trypanosoma cruzi proteasome chymotrypsin-like activity (TcProtChymo) assay. Also: in the data most compounds retested in dose-response had high values. In kind it is functional. Particulars: 9.37 µM.

For the next assay, the species on record is Homo sapiens. Kind of assay: To identify inhibition of the IFN signalling (Jak-Stat) pathway via expression of an eGFP reporter gene under the control of an IFN-stimulated response element (ISRE) containing MxA promoter. The format is functional. Particulars: 30 µM. A general note: In a reporter assay the amount or activity of a reporter protein is the signal.

In assay [6] the target is T4, Tyrosyl-tRNA synthetase, putative (Trypanosoma cruzi (strain CL Brener)) (UniProt Q4DSP6).
T4 sequence (whole entry): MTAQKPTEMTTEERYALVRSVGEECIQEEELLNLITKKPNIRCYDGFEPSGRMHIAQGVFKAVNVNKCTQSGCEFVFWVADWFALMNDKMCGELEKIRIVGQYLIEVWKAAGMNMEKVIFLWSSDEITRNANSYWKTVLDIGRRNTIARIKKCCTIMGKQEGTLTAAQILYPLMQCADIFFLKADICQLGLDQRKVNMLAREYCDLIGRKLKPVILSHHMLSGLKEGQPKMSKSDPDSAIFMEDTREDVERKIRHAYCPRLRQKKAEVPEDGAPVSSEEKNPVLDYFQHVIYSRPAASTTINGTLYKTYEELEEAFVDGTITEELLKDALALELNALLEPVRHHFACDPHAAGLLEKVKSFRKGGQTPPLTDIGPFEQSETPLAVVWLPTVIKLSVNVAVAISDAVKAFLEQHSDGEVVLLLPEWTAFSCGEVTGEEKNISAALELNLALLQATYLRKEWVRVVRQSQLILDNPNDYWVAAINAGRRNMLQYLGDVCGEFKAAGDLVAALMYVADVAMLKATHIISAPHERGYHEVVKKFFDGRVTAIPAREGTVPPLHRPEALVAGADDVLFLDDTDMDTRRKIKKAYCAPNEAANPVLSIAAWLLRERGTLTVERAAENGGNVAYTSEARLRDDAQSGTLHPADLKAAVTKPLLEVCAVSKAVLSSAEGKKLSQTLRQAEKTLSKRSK
Kind of assay: Trypanosoma cruzi tyrosyl tRNA synthetase (TcYRS) _High Tyrosine SOP. Also: in the data most compounds retested in dose-response had high values. The following applies: 30 µM. The format is functional.

In assay [7] the target is T4, Tyrosyl-tRNA synthetase, putative (Trypanosoma cruzi (strain CL Brener)). Kind of assay: Trypanosoma cruzi tyrosyl tRNA synthetase (TcYRS) SOP. The following applies: 30 µM. In kind it is functional.
In assay [8] the target is Chromo domain-containing protein 1 (Saccharomyces cerevisiae (strain ATCC 204508 / S288c) (Baker's yeast)) (UniProt P32657). Kind of assay: ScCHD-1 Enzyme Inhibition Assay. Also: in the data most compounds retested in dose-response had high values. The format is functional. The following applies: 30 µM.
Chromo domain-containing protein 1 (Saccharomyces cerevisiae (strain ATCC 204508 / S288c) (Baker's yeast)), sequence (P32657 whole entry, the tested form may be a part): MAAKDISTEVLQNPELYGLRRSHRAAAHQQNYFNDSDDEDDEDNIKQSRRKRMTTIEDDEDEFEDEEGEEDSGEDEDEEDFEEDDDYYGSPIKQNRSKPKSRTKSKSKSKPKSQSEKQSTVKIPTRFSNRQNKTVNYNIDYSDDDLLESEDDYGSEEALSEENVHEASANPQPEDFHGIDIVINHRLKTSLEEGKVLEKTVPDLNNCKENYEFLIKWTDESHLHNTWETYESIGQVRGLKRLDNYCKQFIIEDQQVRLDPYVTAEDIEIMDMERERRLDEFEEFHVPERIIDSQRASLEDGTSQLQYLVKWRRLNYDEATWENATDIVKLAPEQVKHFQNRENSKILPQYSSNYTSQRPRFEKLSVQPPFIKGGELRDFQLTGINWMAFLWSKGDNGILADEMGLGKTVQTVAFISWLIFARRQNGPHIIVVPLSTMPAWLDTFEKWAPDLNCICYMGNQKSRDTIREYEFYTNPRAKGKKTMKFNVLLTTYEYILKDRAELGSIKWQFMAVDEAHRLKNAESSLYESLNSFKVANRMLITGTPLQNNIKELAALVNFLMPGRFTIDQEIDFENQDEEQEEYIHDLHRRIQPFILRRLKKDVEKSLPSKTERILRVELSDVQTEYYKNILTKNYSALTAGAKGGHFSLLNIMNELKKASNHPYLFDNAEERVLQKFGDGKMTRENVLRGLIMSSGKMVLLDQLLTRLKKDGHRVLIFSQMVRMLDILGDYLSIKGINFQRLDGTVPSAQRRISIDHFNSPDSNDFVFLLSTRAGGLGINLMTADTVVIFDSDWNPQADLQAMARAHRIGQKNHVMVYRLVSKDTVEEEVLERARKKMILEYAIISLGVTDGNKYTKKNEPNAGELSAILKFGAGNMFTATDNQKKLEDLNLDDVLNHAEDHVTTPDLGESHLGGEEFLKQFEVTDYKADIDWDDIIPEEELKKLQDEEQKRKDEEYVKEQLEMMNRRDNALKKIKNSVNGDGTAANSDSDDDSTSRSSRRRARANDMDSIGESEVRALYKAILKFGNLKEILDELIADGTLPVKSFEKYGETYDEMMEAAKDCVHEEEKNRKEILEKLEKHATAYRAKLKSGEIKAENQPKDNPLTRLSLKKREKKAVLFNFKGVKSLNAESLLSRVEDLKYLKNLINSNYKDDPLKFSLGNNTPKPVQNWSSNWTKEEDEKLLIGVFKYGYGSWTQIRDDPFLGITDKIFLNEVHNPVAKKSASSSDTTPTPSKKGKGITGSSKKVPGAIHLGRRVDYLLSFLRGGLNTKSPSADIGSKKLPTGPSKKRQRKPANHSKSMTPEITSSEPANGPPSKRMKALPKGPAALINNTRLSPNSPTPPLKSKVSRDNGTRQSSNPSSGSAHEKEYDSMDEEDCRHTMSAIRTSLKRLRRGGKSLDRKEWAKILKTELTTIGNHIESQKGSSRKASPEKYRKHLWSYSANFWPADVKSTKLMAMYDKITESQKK

Protein translocase subunit SecA (Escherichia coli (strain K12)), sequence (P10408 whole entry): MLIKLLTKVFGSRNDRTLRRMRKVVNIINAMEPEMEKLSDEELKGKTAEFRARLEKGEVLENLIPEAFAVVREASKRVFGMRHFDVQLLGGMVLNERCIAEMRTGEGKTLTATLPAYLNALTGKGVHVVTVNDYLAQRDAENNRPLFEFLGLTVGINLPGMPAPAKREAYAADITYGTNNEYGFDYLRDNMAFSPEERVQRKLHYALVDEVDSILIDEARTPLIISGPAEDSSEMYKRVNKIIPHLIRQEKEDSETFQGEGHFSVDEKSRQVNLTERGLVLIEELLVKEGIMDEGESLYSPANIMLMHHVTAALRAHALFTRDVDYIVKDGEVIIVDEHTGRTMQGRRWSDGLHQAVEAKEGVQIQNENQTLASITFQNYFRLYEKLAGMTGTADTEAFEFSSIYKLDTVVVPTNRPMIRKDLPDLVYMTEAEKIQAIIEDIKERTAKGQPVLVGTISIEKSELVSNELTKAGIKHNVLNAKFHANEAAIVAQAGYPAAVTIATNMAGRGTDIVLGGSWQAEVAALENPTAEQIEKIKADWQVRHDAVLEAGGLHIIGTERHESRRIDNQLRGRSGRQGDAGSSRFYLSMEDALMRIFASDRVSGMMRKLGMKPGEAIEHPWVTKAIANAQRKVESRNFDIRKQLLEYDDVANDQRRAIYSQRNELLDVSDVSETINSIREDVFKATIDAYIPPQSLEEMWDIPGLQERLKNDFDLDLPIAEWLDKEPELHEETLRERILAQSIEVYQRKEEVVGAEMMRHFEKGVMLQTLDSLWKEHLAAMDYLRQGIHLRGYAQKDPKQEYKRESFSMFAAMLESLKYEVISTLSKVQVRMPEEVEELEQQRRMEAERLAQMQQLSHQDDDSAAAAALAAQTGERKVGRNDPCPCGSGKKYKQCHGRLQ
Sialic acid-binding Ig-like lectin 9 (Homo sapiens), sequence (Q9Y336 whole entry): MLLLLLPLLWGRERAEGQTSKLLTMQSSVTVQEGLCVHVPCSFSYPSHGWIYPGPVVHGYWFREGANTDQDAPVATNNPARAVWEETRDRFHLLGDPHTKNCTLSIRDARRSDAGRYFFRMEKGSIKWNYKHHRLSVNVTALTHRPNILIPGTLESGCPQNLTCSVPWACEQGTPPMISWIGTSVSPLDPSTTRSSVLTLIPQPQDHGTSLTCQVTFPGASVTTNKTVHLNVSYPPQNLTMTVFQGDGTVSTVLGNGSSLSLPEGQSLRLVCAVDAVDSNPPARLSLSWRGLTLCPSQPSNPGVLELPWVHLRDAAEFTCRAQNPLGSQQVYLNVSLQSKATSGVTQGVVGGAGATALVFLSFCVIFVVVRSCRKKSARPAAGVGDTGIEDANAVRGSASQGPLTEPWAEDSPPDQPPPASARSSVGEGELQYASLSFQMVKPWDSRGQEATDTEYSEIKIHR

Consider `c1cncc(N2CCOCC3(CCCN(c4nncs4)C3)C2)c1` (stereo not given), for which the Percent Effect in assay [1] was -4.46%; in assay [2], -3.9%; in [3], -2.68%; in the assay with Trypanosoma cruzi, -1.27%; in [4], -2.02%; in assay [5], 7.33%. Moreover, the Percent Effect is 2.84% in the assay filed under Homo sapiens, 2.63% in [6], 7.69% in assay [7] and 3.64% in assay [8].
On to `c1cn2c(n1)CN(CC1CC1)CC(CN1CCOCC1)C2` (stereo not given), for which the Percent Effect in [1] was -6.5%; in assay [2], 9.09%; in [3], 6.06%; with Trypanosoma cruzi, -2.24%; in assay [4] it was -2.43%; in assay [5], 11%. The Percent Effect in the assay listed under Homo sapiens was -10.6%; in assay [6], 17.4%; in assay [7] it was 12.8%; in assay [8] it was 0.532%.
Turning to `COCCN1C(=O)CCC12CCN(C(=O)CC1CC1)CC2`, the Percent Effect in assay [1] was -0.652%; in assay [2] it was -1.3%; in assay [3], 0.0799%; in the assay on Trypanosoma cruzi it was -0.938%; in [4], 2.28%; in [5], 5.75%. The Percent Effect in the assay listed under Homo sapiens is 11.8%; in assay [6], -0.966%; in assay [7], -15%; in [8], 0.945%.
`CC(C)c1nc(CC(=O)N2CCCC(n3cncn3)C2)cs1` (stereo not given): the Percent Effect is -0.0395% in assay [1]; 20.5% in assay [2]; -14.2% in assay [3]; 4.6% in the assay on Trypanosoma cruzi; 8.2% in [4]; 14.2% in [5]. Moreover, the Percent Effect in the assay listed under Homo sapiens was 24%; in assay [6], 1.44%; in assay [7] it was 22.9%; in [8], -5.56%.
On to `Cc1cnn(C(C)C2CC2)c1NC(=O)c1cnccn1` (stereo not given), for which the Percent Effect in assay [1] was -5.04%; in [2], 0%; in [3], 0.592%; in the assay on Trypanosoma cruzi, 1.07%; in assay [4] it was 0.35%; in assay [5] it was -1.03%. Further, the Percent Effect is 16.7% in the assay listed under Homo sapiens, 1.6% in assay [6], 4.88% in assay [7] and 2.37% in assay [8].
For the compound `c1ccc(CN2CCOCC3(CCN(C4CCOCC4)C3)C2)cc1` (stereo not given), the Percent Effect in assay [1] was -5.53%; in assay [2] it was 6.49%; in assay [3], -8.07%; with Trypanosoma cruzi, -4.58%; in [4] it was -3.24%; in assay [5] it was 22.9%. Moreover, the Percent Effect is 8.96% in the assay listed under Homo sapiens, 3.68% in [6], 10.3% in assay [7] and -0.0594% in assay [8].
On to `COCC(=O)N1CCC(c2cc(C(F)(F)F)n3ccnc3n2)CC1`, for which the Percent Effect in assay [1] is -4.74%; in [2] it was 17.3%; in assay [3], 7.36%; in the assay with Trypanosoma cruzi, 3.75%; in assay [4], 0.885%; in assay [5] it was 9.85%. In addition, the Percent Effect in the assay filed under Homo sapiens was 5.45%; in assay [6] it was 3.17%; in [7], 15%; in assay [8], -24.5%.
As to `CCN1C(=O)CCCC12CCCN(C(=O)c1cnccn1)C2` (stereo not given), the Percent Effect was -2.55% in assay [1]; 3.9% in assay [2]; 1.16% in [3]; -0.75% in the assay with Trypanosoma cruzi; -2.28% in assay [4]; 2.49% in [5]. For the same compound, the Percent Effect in the assay filed under Homo sapiens is 14.1%; in assay [6] it was 2.9%; in [7] it was 7.5%; in assay [8] it was -6.78%.
As to `CC(C)NC(=O)N1CCN(Cc2ccccn2)CC2(CC(=O)N(C)C2)C1` (stereo not given), the Percent Effect was -6.73% in assay [1]; 11.7% in [2]; 1.64% in assay [3]; -0.563% with Trypanosoma cruzi; -2.28% in assay [4]; 2.49% in assay [5]. For the same compound, the Percent Effect in the assay listed under Homo sapiens is 13.5%; in assay [6], 0%; in assay [7], 0%; in [8], -7.79%.
Take `Cn1ccc(C(=O)NCc2ccc(N3CCCC3)nc2)cc1=O`: the Percent Effect is -3.18% in assay [1]; 8% in [2]; 10.6% in [3]; 1% in the assay on Trypanosoma cruzi; 0% in [4]; 5.85% in assay [5]. Further, the Percent Effect was 21.7% in the assay filed under Homo sapiens, 3.68% in assay [6], 5.13% in assay [7] and -7.64% in assay [8].

Source of the values: ChEMBL document CHEMBL3988442, “University of Dundee, Small-Polar-MMV Screening Library” (2021).
